Six1-Eya2 inh = blocks human Six1 binding to Eya2; Q15475+O00167; 360,000 compounds, 0.56% hits; AlphaScreen GST-Six1/His-Eya2 binding, biochemical; hits give low values; activity change, % (test concentration not listed); AID 651725; in the data active = activity change below about -65%; inconclusive = mostly about -30% to -63%
Target sequence (O00167 whole entry, looked up): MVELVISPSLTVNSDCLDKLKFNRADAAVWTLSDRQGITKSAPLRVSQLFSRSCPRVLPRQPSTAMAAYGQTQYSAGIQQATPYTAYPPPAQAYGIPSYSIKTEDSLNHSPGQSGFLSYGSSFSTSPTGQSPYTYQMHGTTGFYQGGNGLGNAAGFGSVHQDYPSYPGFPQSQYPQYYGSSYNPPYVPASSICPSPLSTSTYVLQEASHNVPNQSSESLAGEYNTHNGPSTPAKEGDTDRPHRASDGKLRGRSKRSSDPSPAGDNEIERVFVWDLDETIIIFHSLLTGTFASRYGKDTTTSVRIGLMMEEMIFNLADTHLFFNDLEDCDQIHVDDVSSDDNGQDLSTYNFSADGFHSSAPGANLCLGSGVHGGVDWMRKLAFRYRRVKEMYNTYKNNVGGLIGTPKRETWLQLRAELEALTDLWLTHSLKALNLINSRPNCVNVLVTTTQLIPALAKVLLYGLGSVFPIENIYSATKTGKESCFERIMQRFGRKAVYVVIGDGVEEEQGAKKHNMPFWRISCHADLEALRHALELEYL
Target sequence (Q15475 whole entry, looked up): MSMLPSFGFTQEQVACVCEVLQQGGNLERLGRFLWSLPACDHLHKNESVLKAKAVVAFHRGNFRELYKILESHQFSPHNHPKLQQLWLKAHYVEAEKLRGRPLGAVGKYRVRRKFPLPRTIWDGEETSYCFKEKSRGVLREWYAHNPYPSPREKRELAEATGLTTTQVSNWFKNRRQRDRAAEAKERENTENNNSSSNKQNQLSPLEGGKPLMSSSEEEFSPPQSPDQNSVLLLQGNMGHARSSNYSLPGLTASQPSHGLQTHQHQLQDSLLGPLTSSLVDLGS
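AlphaScreen with GST-Six1 and His-Eya2 (5X mix: 250 nM and 500 nM), glutathione donor and nickel acceptor beads; buffer 50 mM Tris pH 8.0, 300 mM NaCl, 1 mM TCEP; 1 h at 37 C in the dark.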
TGFb inhibitor = blocks TGF-b signaling | 410,000 compounds, 1.2% hits | AID 588855 | HepG2 CAGA-GFP TGF-b/SMAD3 reporter, GFP fluorescence, 18 h; TGF-beta stimulated, 500 pg/mL final | Potency, µM (series often up to 46.1 µM), actives largely listed as inhibitors; note: nearly all actives have a fitted effect of over 65% in size
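Using HEPG2 CAGA-GFP reporter cells at 1000 cells/well, we pinned test compounds, stimulated with recombinant TGF-beta (500 pg/mL final) and measured total well GFP after 18 h.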
CtBP-E1A blk = blocks the CtBP interaction with E1A | AlphaScreen GST-E1A/His-CtBP binding, 1536-well; hits give low values | AID 651724 | activity change, % (no concentration beside the values) | 340,000 compounds, 0.49% hits; in the data active = activity change below about -65%; inconclusive = mostly about -30% to -63%
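Steps: dispense buffer (Tris pH 8.0, NaCl 300 mM, TCEP 1 mM, BSA, Tween 20); add 5X protein mix (GST-E1A, His-CtBP, 125 nM each); pin 23 nL compound; 2 h at 37 °C, dark; add 5X beads (50 ug/mL); 1 h; read.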
ATXN viability = reduces viability in counter-screen for ATXN expression inhibitors. S2 cells (HEK-293 line with an ATXN2-luciferase reporter) viability, CellTiter-Fluor protease fluorescence, 24 h. Potency, µM (doses to about 56.7 µM), most hits filed as cytotoxic. 400,000 compounds, 0.49% hits. AID 651635; note: nearly all actives have a fitted effect of over 40% in size
HepG2 tox = counter-screen for TGF-b inhibitors: cytotoxicity in HepG2 cells | Potency, µM (highest dose often 46.1 µM), usual class: cytotoxic | HepG2 CAGA-GFP viability, ATP luminescence, 18 h | 410,000 compounds, 0.76% hits | AID 588856
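HepG2 CAGA-GFP cells (1000/well, DMEM with 1% FBS) received compound, then TGF-beta at 500 pg/mL final, and were incubated 18 hours at 37 degrees C. Viability was read by CellTiter-Glo luminescence. Media-only wells were set as complete cell-killing and DMSO as no toxicity.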
ATXN2 expr inh = reduces ATXN2 reporter expression in HEK-293 cells | Potency, µM (top dose mostly 57 µM), usual class: inhibitors | AID 1745845 | 360,000 compounds, 0.72% hits | HEK-293 ATXN2-luciferase reporter, luminescence, 24 h; note: nearly all actives have a fitted effect of over 55% in size
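ATXN2-luciferase reporter cells (luciferase flanked by upstream and downstream ATXN2 gene portions) were treated 24 h at 37 °C with compounds at up to 57 uM. SteadyGlo luminescence gave expression; GF-AFC fluorescence gave viability.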
A number is an active result; [ ] = another dose, or the depositor's remark. Only some compounds are listed: those with a hit (about 2.8% of all), similar ones and a draw of the others. Unless noted, calls come from the whole dose curve; as a rule, active = well fitted curve in the direction sought with a large enough effect; inconclusive = small, poorly fitted or top-dose-only effect, or another doubt; inactive = no such curve, though single readings can be large; an effect the other way counts as inactive or inconclusive.

`Cc1ccc(Cn2c(=O)n(CCCCC(=O)NCc3ccccc3Cl)c(=O)c3ccccc32)cc1` gave TGFb inhibitor inactive, ATXN viability inconclusive, HepG2 tox inactive and ATXN2 expr inh inconclusive.
`CNCCCc1ccccc1` gave Six1-Eya2 inh inactive, TGFb inhibitor inactive, CtBP-E1A blk inactive, ATXN viability inactive, HepG2 tox inactive and ATXN2 expr inh inactive.
O=Cc1cn(Cc2ccc(F)cc2)c2ccccc12 was read as Six1-Eya2 inh inactive, TGFb inhibitor 0.71µM, CtBP-E1A blk inactive, ATXN viability inactive, HepG2 tox inactive and ATXN2 expr inh 14µM.
For c1ccc2c(c1)CC1CNCc3cccc(c31)S2 (stereo unspecified) the results were Six1-Eya2 inh inactive, TGFb inhibitor inactive, CtBP-E1A blk inactive, ATXN viability inactive, HepG2 tox inactive and ATXN2 expr inh inactive.
CCCNc1nc(-c2cc(C(=O)Nc3ccccc3)on2)cc(C(C)C)n1 was read as Six1-Eya2 inh inactive, TGFb inhibitor inconclusive, CtBP-E1A blk inactive, ATXN viability inactive, HepG2 tox inactive and ATXN2 expr inh inactive.
`CC1OC(OC2C(O)CC(OC3C(O)CC(OC4CCC5(C)C(CCC6C5CCC5(C)C(C7=CC(=O)OC7)C(O)CC65O)C4)OC3C)OC2C)CC(O)C1O` (stereo unspecified) gave Six1-Eya2 inh inactive, TGFb inhibitor inconclusive, CtBP-E1A blk inactive, ATXN viability inconclusive, HepG2 tox inactive and ATXN2 expr inh 0.32µM.
`CCN(CC)/[N+]([O-])=N/O` gave ATXN viability inactive.
Cc1ccc(Cn2cc(C=O)c3ccccc32)cc1 was read as Six1-Eya2 inh inactive, TGFb inhibitor 0.35µM, CtBP-E1A blk inactive, ATXN viability inconclusive, HepG2 tox inactive and ATXN2 expr inh inconclusive.
For CC(=O)OC1CC2(O)C3CCC4CC(O)CCC4(C)C3CCC2(C)C1C1=CC(=O)OC1 (stereo unspecified) the results were Six1-Eya2 inh inactive, TGFb inhibitor 2µM, CtBP-E1A blk inactive, ATXN viability inconclusive, HepG2 tox inactive and ATXN2 expr inh 0.32µM.
`CN(C)c1ccc(C=C2C=CC=C2)cc1` gave Six1-Eya2 inh -66, TGFb inhibitor inactive, CtBP-E1A blk inactive, ATXN viability inconclusive, HepG2 tox inactive and ATXN2 expr inh inactive.
Screening CC(O)=C(C#N)C(=O)Nc1cc(Br)ccc1Br returned ATXN2 expr inh inactive.
CN(C)c1ccc(C=C(C#N)C#N)cc1 was read as Six1-Eya2 inh inactive, TGFb inhibitor inactive, CtBP-E1A blk inactive, ATXN viability inactive, HepG2 tox inactive and ATXN2 expr inh inactive.
For O=C(CCl)c1ccc(O)c(O)c1 the results were TGFb inhibitor inconclusive and HepG2 tox inactive.
Screening O=C(CN1CCOCC1)c1ccc2ccccc2c1 returned TGFb inhibitor inactive and HepG2 tox inactive.
Cc1cc(C)cc(NC(=O)Cn2cc(C(=O)c3cccs3)c3ccccc32)c1 was read as TGFb inhibitor inconclusive, ATXN viability inconclusive, HepG2 tox inactive and ATXN2 expr inh inactive.
Screening CN(C)c1ccc(N=O)cc1 returned TGFb inhibitor 5µM and HepG2 tox inactive.
For CN(C)c1ccc(CNC(=O)Cn2c(=O)oc3cc(S(=O)(=O)N4CCCCCC4)ccc32)cc1 the results were TGFb inhibitor inconclusive and HepG2 tox inactive.
For C[C@]12CC[C@H]3[C@@H](CCC4=CC(=O)CC[C@@]43C)[C@@H]1CC[C@@H]2C(=O)O the results were ATXN viability inactive and ATXN2 expr inh inactive.
`Oc1cccc(Nc2ncnc3sc4c(c23)CCCC4)c1` gave TGFb inhibitor inconclusive, ATXN viability inactive, HepG2 tox inactive and ATXN2 expr inh inactive.
`C/C(=N\NC(N)=S)C12CC3CC(CC(C3)C1)C2` gave Six1-Eya2 inh inactive, TGFb inhibitor 11µM, CtBP-E1A blk inactive, ATXN viability 16µM, HepG2 tox inactive and ATXN2 expr inh inconclusive.
For CCOP(=S)(OCC)O/N=C(\C#N)c1ccccc1 the results were ATXN viability inactive and ATXN2 expr inh inactive.
For COC(=O)C1=C(c2cccc(C#N)c2)C[C@@H]2CC[C@H]1N2C(=O)NCc1cc(C)oc1C(F)(F)F the results were Six1-Eya2 inh inactive, TGFb inhibitor inactive, CtBP-E1A blk inactive, ATXN viability inactive, HepG2 tox inactive and ATXN2 expr inh inactive.
`O=Cc1cn(Cc2ccc([N+](=O)[O-])cc2)c2ccccc12` gave Six1-Eya2 inh inactive, TGFb inhibitor 2.2µM, CtBP-E1A blk inactive, ATXN viability inactive, HepG2 tox inactive and ATXN2 expr inh inconclusive.
CCCCCCCCCC(CC)c1ccc(S(=O)(=O)O)cc1 (stereo unspecified) was read as ATXN viability 32µM and ATXN2 expr inh inactive.
Screening Sc1ccccc1Cl returned ATXN viability inactive and ATXN2 expr inh inactive.
`CC(=Cc1csc(C)n1)[C@@H]1C[C@H]2O[C@@H]2CCC[C@H](C)[C@@H](O)[C@@H](C)C(=O)C(C)(C)[C@@H](O)CC(=O)O1` gave ATXN2 expr inh inactive.
`CC(=O)OC1CC(OC2C(O)CC(OC3C(O)CC(OC4CCC5(C)C(CCC6C5CCC5(C)C(C7=CC(=O)OC7)C(O)CC65O)C4)OC3C)OC2C)OC(C)C1OC1OC(CO)C(O)C(O)C1O` (stereo unspecified) gave Six1-Eya2 inh inactive, TGFb inhibitor 2µM, CtBP-E1A blk inactive, ATXN viability inactive, HepG2 tox inactive and ATXN2 expr inh inactive.
O=C(CF)N(O)c1ccc(C=Cc2ccccc2)cc1 was read as Six1-Eya2 inh inactive, TGFb inhibitor 7.1µM, CtBP-E1A blk inactive, ATXN viability inconclusive, HepG2 tox inactive and ATXN2 expr inh inconclusive.

Screens (PubChem BioAssay)
